Screens as filed in PubChem.
DT40 TDP1 CPT: qHTS for Inhibitors of human tyrosyl-DNA phosphodiesterase 1 (TDP1): qHTS in cells in presence of CPT; chicken DT40 Tdp1-/-;hTDP1 cells + 20 nM CPT, ATP luminescence, 48 h; Potency, µM (highest dose often 46.2 µM), without a hit: at the top dose activity change, negative = growth inhibition, usual class: inhibitors; hit rate 12% among 420,000; note: potency is the fitted concentration of half-maximal effect; % is set by controls: 0 for no effect and ±100 for the full control effect; nearly all actives have a fitted effect of over 55% in size
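Chicken DT40 Tdp1-/- cells stably complemented with human TDP1 were seeded at 400 cells/well in medium containing 20 nM camptothecin, exposed to pin-transferred compounds, and grown at 37 °C for at least 48 hr. Viability was read as ATP luminescence.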
TDP1 inh: qHTS Assay for Inhibitors of Tyrosyl-DNA Phosphodiesterase (TDP1); Potency, µM (doses to about 130 µM), for the others: top-dose activity change, negative = inhibition, hits mostly inhibitors; Tyrosyl-DNA phosphodiesterase 1 (Homo sapiens), Q9NUW8; recombinant TDP1, AlphaScreen DNA substrate cleavage; hit rate 0.28% among 350,000; note: potency is the fitted concentration of half-maximal effect; % is set by controls: 0 for no effect and ±100 for the full control effect; nearly all actives have a fitted effect of over 40% in size
Target sequence (Q9NUW8 whole entry, looked up): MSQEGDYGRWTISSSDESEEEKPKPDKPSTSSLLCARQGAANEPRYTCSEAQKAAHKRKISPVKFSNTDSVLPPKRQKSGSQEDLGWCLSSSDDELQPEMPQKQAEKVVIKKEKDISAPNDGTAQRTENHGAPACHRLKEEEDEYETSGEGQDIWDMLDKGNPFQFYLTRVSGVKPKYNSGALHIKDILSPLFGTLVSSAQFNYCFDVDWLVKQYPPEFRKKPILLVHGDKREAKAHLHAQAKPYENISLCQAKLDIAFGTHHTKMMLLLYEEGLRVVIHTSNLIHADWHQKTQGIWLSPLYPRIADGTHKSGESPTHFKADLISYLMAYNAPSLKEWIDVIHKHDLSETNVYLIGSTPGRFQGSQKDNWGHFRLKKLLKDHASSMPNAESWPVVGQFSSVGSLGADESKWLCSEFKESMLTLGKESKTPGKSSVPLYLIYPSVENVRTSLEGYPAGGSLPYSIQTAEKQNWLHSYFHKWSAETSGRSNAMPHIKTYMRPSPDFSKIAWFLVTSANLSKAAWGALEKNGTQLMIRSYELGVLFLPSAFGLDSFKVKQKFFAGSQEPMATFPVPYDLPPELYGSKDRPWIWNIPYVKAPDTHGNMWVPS
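Recombinant E. coli-expressed Tdp1 (1 nM) preincubated with compound 15 min at RT, then 5'-biotin/3'-phosphotyrosine-FITC DNA substrate (15 nM) added for 5 min. AlphaScreen beads (10 ug/ml) added, 10 min RT; tyrosine-FITC cleavage read as signal loss.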
miR-21 act: qHTS Assay for Modulators of miRNAs and/orActivators of miR-21; HeLa miR-21 FLuc reporter, luciferase, 48 h; Potency, µM (top dose mostly 38.3 µM), inactives show at the top dose activity change, positive = activation, actives largely listed as activators; 340,000 tested, under 10 active; AID 2288, 2010;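 note: % of control where 0% means no effect; miR-21 action dims this reporter so a rising signal means less miR-21 action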
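Compounds were titrated across several concentrations (up to approximately 40 uM) and incubated 48 hours with HeLa miR-21-FLuc reporter cells (miR-21 target sequence downstream of FLuc, endogenous miR-21). Readout was firefly luciferase luminescence after lytic detection reagent.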
TDP1 cell noCPT: qHTS for Inhibitors of human tyrosyl-DNA phosphodiesterase 1 (TDP1): qHTS in cells in absence of CPT. AID 686978, 2013. hit rate 15% among 420,000. DT40 Tdp1-/- hTDP1 cells, no CPT, ATP luminescence, 48 h. Potency, µM (titrated, usually from 46.2 µM), for the others: at the highest dose activity change, negative = growth inhibition, actives largely listed as inhibitors; note: potency is the fitted concentration of half-maximal effect; % is set by controls: 0 for no effect and ±100 for the full control effect; nearly all actives have a fitted effect of over 55% in size
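Camptothecin absent (DMSO only). Human TDP1-complemented DT40 knockout cells, 400 cells/well, 37 °C for minimum 48 hr; ATP measured via CellTiter-Glo, 30 min dark incubation, luminescence.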
uPA surface inh: qHTS for Inhibitors of Cell Surface uPA Generation; cell surface uPA generation assay, qHTS; hit rate 0.31% among 330,000; Potency, µM (series often up to 38.3 µM), without a hit: top-dose activity change, negative = inhibition, usual class: inhibitors; AID 540303, 2011; active = well fitted inhibition curve with a large enough effect; inconclusive = small, poorly fitted or top-dose-only effect; inactive = no such curve, though single readings can be large or run the other way; tested in mouse RAW 264.7 cells; note: potency is the fitted concentration of half-maximal effect; % is set by controls: 0 for no effect and ±100 for the full control effect; nearly all actives have a fitted effect of over 55% in size
The depositor's hits bear a star; ? = inconclusive; . = no result given; [ ] = remark or other dose. A selection: hits, their analogues and other compounds. The true share with any hit is near 16%. Unless noted, calls come from the whole dose curve; as a rule, active = well fitted curve in the direction sought with a large enough effect; inconclusive = small, poorly fitted or top-dose-only effect, or another doubt; inactive = no such curve, though single readings can be large; an effect the other way counts as inactive or inconclusive.

SMILES	DT40 TDP1 CPT	TDP1 inh	miR-21 act	TDP1 cell noCPT	uPA surface inh
Cc1nc2ccccc2nc(C)c1=NOCC(=O)N(c1ccccc1)C(C)C	?	-3%	-46%	18µM*	1%
C[C@]12CC[C@H](O)CC1=CCC1C2CC[C@@]2(C)C1CC[C@@H]2NC(=O)[C@@H](N)CO (some centres not stated)	-10%	.	.	?	9%
CN(C(=O)CSc1cc(C(=O)c2nccn2C)c2ccccc2n1)c1ccccc1	15µM*	2%	?	18µM*	0%
COc1cc(C(=O)Nc2ccc3nc4n(c(=O)c3c2)CCCCC4)cc(OC)c1OC	?	2%	-7%	23µM*	-18%
COC(=O)[C@@]1(Cc2ccc(F)cc2)[C@H]2c3cc(C(=O)N(C)C)n(Cc4ccc(C(F)(F)F)nc4)c3C[C@H]2CN1C(=O)c1ccccc1	.	12%	.	.	.
CC[C@]1(c2cccc(C)c2)C(=O)N(C(=O)OC)N1C(=O)OC	5.2µM*	.	1%	13µM*	-13%
COc1c(Br)cc([N+](=O)[O-])c(OC)c1C(=O)NC(=O)Nc1nc(C)cc(C)n1	4%	8%	4%	0%	18%
CCn1c(SCC(=O)Nc2nc(-c3ccccc3)cs2)nc2c1c(=O)n(C)c(=O)n2C	-26%	3%	-5%	-3%	1%
OCc1ccc(O)c2ncccc12	5.2µM*	7%	25%	5.2µM*	-13%
Cn1c(SCCOc2ccccc2F)nc2ccccc2c1=O	18µM*	-6%	2%	16µM*	-1%
Cc1cc(C)c(C)c(N=Nc2nc3ccccc3n2C)c1C	?	11%	-2%	23µM*	0%
CCC(C)c1ccc(NC(=S)NC2CCN(Cc3ccccc3)CC2)cc1 (configuration not stated)	8.2µM*	2%	27%	7.3µM*	-9%
Fc1ccccc1/C=N/Nc1ncnc2ccccc12	6.5µM*	3%	-17%	15µM*	-2%
COc1ccc(Cl)cc1NC(=O)CSc1nnc(Cn2c(=O)sc3ccccc32)n1C	?	-3%	-8%	?	-15%
Cc1cc(OCC(=O)Nc2cc(-c3nc4ncccc4o3)ccc2C)ccc1Cl	?	.	-15%	?	.
Cc1[nH]c2ccccc2c1C(O)c1ccncc1 (configuration not stated)	26%	4%	4%	-23%	-1%
Cc1ccc(-n2c(SCc3cccc(F)c3)nc3[nH]ncc3c2=O)cc1C	21µM*	9%	2%	21µM*	.
COc1ccc(-c2cc(C)no2)cc1S(=O)(=O)Nc1ccccc1	26µM*	4%	12%	9.2µM*	?
Cc1c(CNCCCc2ccccc2)c(C(=O)O)c(C)n1Cc1ccc(Cl)cc1	?	3%	3%	21µM*	.
Cc1nn(-c2ccccc2)c(N)c1Sc1ccccc1[N+](=O)[O-]	?	5%	0%	16µM*	-5%
Cc1cccc2cc(CN(Cc3cccs3)Cc3nnnn3Cc3ccccc3)c(=O)[nH]c12	?	3%	15%	23µM*	0%
CCN1C(=O)CSC1=Nc1ccc(C(=O)OC)cc1	-6%	.	.	-12%	.
O=C(CNC(=O)c1cccs1)OCc1c(F)cccc1Cl	30%	.	-3%	5%	0%
C/C=C(/CCC1NCCc2c1[nH]c1ccccc21)[Si](C)(C)C (configuration not stated)	3.3µM*	.	.	2.9µM*	3%
Cc1cccc(C(=O)Nc2nnc(S(=O)(=O)N3CCCc4ccccc43)s2)c1	?	5%	3%	16µM*	.
SMILES	DT40 TDP1 CPT	TDP1 inh	miR-21 act	TDP1 cell noCPT	uPA surface inh
Cc1ccc(S(=O)(=O)CCC(=O)Nc2ccccc2C)cc1	?	.	-1%	23µM*	-1%
O=[N+]([O-])c1cc(S(=O)(=O)C(F)(F)F)ccc1N1CCN(c2ccccc2)CC1	?	5%	-1%	16µM*	-9%
C/C(=N\Nc1ccc(S(N)(=O)=O)cc1[N+](=O)[O-])c1ccc2c(c1)OCO2	-28%	4%	-12%	15µM*	-12%
O=C(c1ccccc1)N1CCN(S(=O)(=O)N2CCCCCC2)CC1	?	0%[0.0935 µM]	0%	-6%	-9%
CCOC(=O)c1nnc(-c2ccc(C)cc2)nc1Sc1ccccc1Cl	?	-12%	-1%	16µM*	-2%
CCc1ccc(NC(=O)[C@H](Cc2c[nH]c3ccccc23)NC(=O)[C@@H]2Cc3ccccc3CN2)cc1	18µM*	.	14%	?	-20%
COc1ccccc1CNc1ncnc2onc(-c3ccc(Cl)cc3)c12	?	6%	0%	21µM*	.
Cc1cc(Nc2cccc([N+](=O)[O-])c2)c2ccccc2n1	?	-4%	4%	?	-2%
COc1ccc(Br)cc1C(=O)Nc1ccc(-c2nc3cc(Cl)ccc3o2)cc1	-9%	2%[12.3 µM]	-5%	-4%	.
O=C(C[C@H]1C/C=C\CC[C@@H](Cc2ccc(F)cc2)C(=O)OCCNC1=O)NCCO	-21%	1%	.	-24%	1%
CC(C)NC(=O)c1cc2cc([N+](=O)[O-])ccc2s1	?	-5%	-2%	15µM*	-7%
CCOc1ccc(C(=O)NCc2ccc3c(c2)CCN3C(=O)c2ccc(C)cc2)cc1OCC	12µM*	0%	15%	13µM*	.
Clc1ccc(-c2nnc(-c3ccc(Br)cc3)c(N3CCSCC3)n2)cc1	12µM*	3%	-6%	12µM*	0%
Cc1ccc2nc(Nc3ccccc3)c(/C=N/O)c(=O)n2c1	2.6µM*	2%	1%	6.5µM*	-12%
COCCCNC1=C(Cl)C(=O)c2ccccc2C1=O	?	4%	-3%	?	-13%
COc1ccccc1Oc1ccc(NC(=O)c2ccccc2C)cc1	?	-4%	-3%	23µM*	-11%
CCC(CO)Oc1cc(NCc2ccc(Cl)cc2)c2ncn(C(C)C)c2c1 (configuration not stated)	?	9%	.	?	-12%
Cc1cc(O)c(C(C)C)cc1NC(=O)Nc1ccc([N+](=O)[O-])cc1	-14%	.	.	?	0%
CCCCCCN1C[C@H](O)[C@@H](n2cc(C3CC3)nn2)C[C@@H]1c1ccc(C)cc1	?	.	.	26µM*	.
Cc1cccc(C)c1NC(=O)c1c(-c2ccccc2)noc1C	-26%	0%	-13%	-8%	2%
COC(=O)[C@H](Cc1ccccc1)NC(=O)N1CCN(Cc2ccccc2)CC1	?	2%	21%	26µM*	0%
